# Laboratory results published in PubChem BioAssay (NCATS).
# Inconclusive results are not listed. The source made the active and inactive calls. Unless noted, calls come from the whole dose curve; as a rule, active = well fitted curve in the direction sought with a large enough effect; inconclusive = small, poorly fitted or top-dose-only effect, or another doubt; inactive = no such curve, though single readings can be large; an effect the other way counts as inactive or inconclusive.
# Biological target: Calcium and integrin-binding protein 1 (Homo sapiens) (UniProt Q99828)
# Assay: Primary qHTS for Identification of Calcium Integrin Binding Protein 1 (CIB1) Competitor (AID 1508620);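 note: GST tagged CIB1 binding a fluorescein labelled alphaIIb integrin peptide tracer; top concentration of the series differs between compounds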
# Conditions: CIB1-GST / FITC-alphaIIb peptide fluorescence polarization; series mostly up to 57.7 µM; activity change, negative = inhibition: at the top concentration
# Method in brief: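 Fluorescence polarization competition: CIB1-GST (1 uM final) preincubated with compound 15 min at room temperature, then FITC-labeled alphaIIb peptide (100 nM final) added for another 15 min. Polarization read at Ex 480/Em 540.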
# % is set by controls: 0 for no effect and ±100 for the full control effect.
# Calcium and integrin-binding protein 1 (Homo sapiens), sequence (Q99828 whole entry, looked up): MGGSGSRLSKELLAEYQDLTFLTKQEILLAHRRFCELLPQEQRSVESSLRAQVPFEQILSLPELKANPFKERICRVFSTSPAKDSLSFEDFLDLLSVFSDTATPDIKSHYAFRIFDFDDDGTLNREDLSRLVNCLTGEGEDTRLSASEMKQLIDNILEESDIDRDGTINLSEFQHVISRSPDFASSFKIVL
row,Compound,"activity change, negative = inhibition"
1,C[C@@H]1C[C@@H](O)[C@@]23CO[C@]2(CO)C[C@@H](O)CC3[C@@]12CC(c1ccoc1)OC2=O (stereo partly drawn),-10.5% (inactive)
2,C/C=C/C=C/C1=C2C(=O)C3(C)C4C(C(=O)CC(O)/C=C/C)=C(O1)C1(C)C2C2(C)OC1(O)C4(C)OC23O (stereo not drawn),-12% (inactive)
3,CCC(=O)OCC(=O)[C@@]1(OC(=O)CC)[C@@H](C)C[C@H]2[C@@H]3CCC4=CC(=O)C=C[C@]4(C)[C@@]3(F)[C@@H](O)C[C@@]21C,0.145% [at 114 µM] (inactive)
4,C/C=C(\C)C(=O)O[C@H]1C=CC(=O)O[C@H]1/C=C/[C@H](O)[C@@H](C)O,-6.39% [at 114 µM] (inactive)
5,C=C(C(=O)OC)[C@]12O[C@@](C)(CC[C@@]3(O)/C(=C\C)C(=O)O[C@]3(C)C[C@@H]1OC(=O)C(CO)CN1CCCC1C(=O)O)CC2=O (stereo partly drawn),2.37% [at 30.2 µM] (inactive)
6,COC(=O)/C=C/c1ccc(O[C@@H]2O[C@H](CO)[C@@H](O)[C@H](O)[C@H]2O)cc1,8.09% (inactive)
7,Cc1occc(=O)c1O[C@@H]1O[C@H](CO)[C@@H](O)[C@H](O)[C@H]1O,1.3% [at 114 µM] (inactive)
8,OC[C@H]1O[C@@H](Oc2cc(O)cc(-c3cc4ccc(O[C@@H]5O[C@H](CO)[C@@H](O)[C@H](O)[C@H]5O)cc4o3)c2)[C@H](O)[C@@H](O)[C@@H]1O,-3.85% (inactive)
9,CC1(C)CCC2(C(=O)O)C(O)CC3(C)C(=CCC4C5(C)CCC(OC6OC(CO)C(O)C(O)C6OC6OC(CO)C(O)C(O)C6OC6OCC(O)(CO)C6O)C(C)(C)C5CCC43C)C2C1 (stereo not drawn),2.07% [at 30.2 µM] (inactive)
10,CC1(C)CC[C@]2(C(=O)O)CC[C@]3(C)C(=CCC4[C@@]5(C)C[C@H](O)[C@H](O[C@@H]6O[C@H](CO)[C@@H](O)[C@H](O)[C@H]6O)[C@@](C)(CO)C5[C@H](O)C[C@]43C)[C@@H]2C1 (stereo partly drawn),-0.111% [at 30.2 µM] (inactive)
11,C/C=C(\C)C(=O)OC1C2(O)CC3=C4CC(=O)OC(c5ccoc5)C4(C)CCC3C(C)(C2=O)C(C(OC(C)=O)C(=O)OC)C1(C)C (stereo not drawn),3.36% [at 30.2 µM] (inactive)
12,CC(C)(CC(=O)N1CCCC1)NCC(=O)N1C[C@@H](F)C[C@H]1C#N,-4.61% [at 114 µM] (inactive)
13,CC(=O)O[C@@H](C[C@@H]1C=C(C)C(=O)O1)[C@H](C)[C@H]1CCC2[C@@]3(C)CC[C@H](O[C@@H]4O[C@H](CO)[C@@H](O)[C@H](O)[C@H]4O[C@@H]4O[C@@H](C)[C@H](O)[C@@H](O)[C@H]4O)C(C)(C)C3CC[C@@]2(C)[C@@]12COC(=O)C2 (stereo partly drawn),2.36% [at 30.2 µM] (inactive)
14,COC(=O)C1C(c2ccc(O)cc2)C(C(=O)O)C1c1ccc(O)cc1 (stereo not drawn),-6.62% (inactive)
15,COc1cc(C2Oc3c(OC)cc(CCCO)cc3C2CO)ccc1O (stereo not drawn),4.95% (inactive)
16,CC1=C[C@H]2[C@@H](CC1=O)[C@H](C)C[C@H](O)[C@H]2C(C)C,1.41% [at 114 µM] (inactive)
17,COc1cc2c(cc1O)C(c1ccc(O)cc1)C(C)C(C)C2 (stereo not drawn),-5.89% [at 114 µM] (inactive)
18,C=C(CO)C(=O)O[C@H]1C[C@@]23O[C@@H]2CC/C(=C/[C@H]2OC(=O)C(=C)[C@H]12)CO[C@H]3O,-6.61% (inactive)
19,C/C=C1/CC2C(=O)Nc3cc(O)c(OC)cc3C(=O)N2C1 (stereo not drawn),-2.95% (inactive)
20,C[C@H]1CC[C@@]2(OC1)O[C@H]1CC3C4CC[C@H]5C[C@@H](O)CC[C@]5(C)C4CC(=O)[C@]3(C)[C@H]1[C@@H]2C (stereo partly drawn),4.85% (inactive)

# Biological target: Cytochrome P450 2D6 (Homo sapiens) (UniProt P10635)
# Assay: Cytochrome P450 family 2 subfamily D member 6 (CYP2D6) small molecule antagonists: luciferase biochemical (cell-free) qHTS assay (AID 1645840; active = well fitted curve in the direction sought with a large enough effect in the repeat runs; an effect the other way counts as inactive or inconclusive; note: nearly all actives have a fitted effect of over 55% in size; note: potency is the fitted concentration of half-maximal effect)
# Conditions: P450-Glo CYP2D6 enzyme, luciferin luminescence, 1 h; series mostly up to 57.4 µM; activity change, negative = inhibition: at the top concentration
# Method in brief: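 P450-Glo luminescent screen: recombinant CYP2D6 enzyme–proluciferin substrate mix preincubated with compound 10 min at room temperature, then NADPH regeneration added for 1 h at room temperature. Detection reagent added for 20 min; luciferin light read as relative luminescence units.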
# Cytochrome P450 2D6 (Homo sapiens), sequence (P10635 whole entry, looked up): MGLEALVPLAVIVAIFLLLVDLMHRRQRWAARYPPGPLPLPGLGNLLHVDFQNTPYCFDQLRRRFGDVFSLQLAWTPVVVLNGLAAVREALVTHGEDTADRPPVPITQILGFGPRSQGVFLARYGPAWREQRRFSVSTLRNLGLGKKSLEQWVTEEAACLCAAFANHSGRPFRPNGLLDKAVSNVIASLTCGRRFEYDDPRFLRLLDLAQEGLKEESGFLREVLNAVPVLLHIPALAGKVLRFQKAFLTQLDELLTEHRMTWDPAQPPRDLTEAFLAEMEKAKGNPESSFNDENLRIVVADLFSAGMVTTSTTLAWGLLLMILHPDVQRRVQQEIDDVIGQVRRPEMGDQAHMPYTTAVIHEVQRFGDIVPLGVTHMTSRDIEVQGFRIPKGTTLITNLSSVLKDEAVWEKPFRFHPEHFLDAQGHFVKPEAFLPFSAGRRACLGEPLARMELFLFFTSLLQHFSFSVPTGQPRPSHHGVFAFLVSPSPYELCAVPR
Compound,"activity change, negative = inhibition",Potency
Cc1ccccc1NC(=O)Nc1ccc(CN2C(=O)N([C@@H](CC(C)C)C(=O)N[C@@H](CC(=O)O)c3ccccc3)C(=O)C2(C)C)cc1,-1.21% (inactive),–
Oc1ccc2c(-c3c(-c4ccccn4)nn4c3CCC4)ccnc2c1,-19.8% (inactive),–
CCCc1[nH]nc2c1C(c1cc(Cl)cc(Cl)c1O)C(C#N)=C(N)O2 (stereo not drawn),–,2.13 µM (active)
CCOc1ccc(-c2cc(NC(=O)c3c(F)cccc3F)c(C(=O)O)s2)cc1,–,7.56 µM (active)

# Biological target: Cytochrome P450 2C9 (Homo sapiens) (UniProt P11712)
# Assay: Cytochrome P450 family 2 subfamily C member 9 (CYP2C9) small molecule antagonists: luciferase biochemical (cell-free) qHTS assay (AID 1645842; active = well fitted curve in the direction sought with a large enough effect in the repeat runs; an effect the other way counts as inactive or inconclusive; note: nearly all actives have a fitted effect of over 55% in size; note: potency is the fitted concentration of half-maximal effect)
# Conditions: P450-Glo CYP2C9 enzyme assay, luciferin luminescence; series mostly up to 57.4 µM; activity change, negative = inhibition: at the top concentration
# Method in brief: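 Luminescence, after 20 min with luciferin detection reagent, reflected CYP2C9 turnover during a 1 h NADPH-driven reaction at 37C. Enzyme-substrate mix contained 0.4% bovine serum albumin and was preincubated with compound 10 min at room temperature.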
# Cytochrome P450 2C9 (Homo sapiens), sequence (P11712 whole entry, looked up): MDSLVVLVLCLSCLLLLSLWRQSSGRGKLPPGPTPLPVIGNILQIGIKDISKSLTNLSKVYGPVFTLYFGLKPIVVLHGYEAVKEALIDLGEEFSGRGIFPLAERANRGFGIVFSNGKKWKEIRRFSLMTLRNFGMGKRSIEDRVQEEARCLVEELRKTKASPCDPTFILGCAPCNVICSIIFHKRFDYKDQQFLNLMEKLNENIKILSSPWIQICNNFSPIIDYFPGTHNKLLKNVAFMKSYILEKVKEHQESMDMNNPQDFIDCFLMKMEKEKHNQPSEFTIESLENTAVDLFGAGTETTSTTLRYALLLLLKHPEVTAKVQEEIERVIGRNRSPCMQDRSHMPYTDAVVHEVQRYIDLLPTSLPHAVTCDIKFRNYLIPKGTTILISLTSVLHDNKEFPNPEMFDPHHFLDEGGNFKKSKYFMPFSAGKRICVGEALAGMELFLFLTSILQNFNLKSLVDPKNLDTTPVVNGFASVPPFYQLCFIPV
Compound,Potency,"activity change, negative = inhibition"
O=C(O)c1cccc(CN2C(=O)/C(=C(\c3ccccc3)c3ccc(Cl)cc3)c3ccccc32)c1,15.1 µM (active),–
COc1cc(Nc2ccc([N+](=O)[O-])cc2C(=O)O)cc2ccccc12,6.74 µM (active),–
COc1ccc(S(=O)(=O)Nc2nc(-c3cccc([N+](=O)[O-])c3)cs2)cc1OC,4.25 µM (active),–
Oc1ccc2c(-c3c(-c4ccccn4)nn4c3CCC4)ccnc2c1,–,-29% (inactive)
CCCc1[nH]nc2c1C(c1cc(Cl)cc(Cl)c1O)C(C#N)=C(N)O2 (stereo not drawn),12 µM (active),–

# System: not listed separately
# Assay: Primary qHTS for inhibitors of nuclear receptor binding SET domain protein 2 (NSD2) in an isogenic RCH-ACV NSD2 p.E1099K mutant (9B) (AID 1645876); note: nearly all actives have a fitted effect of over 70% in size; note: potency is the fitted concentration of half-maximal effect
# Conditions: RCH-ACV (leukaemia line) NSD2 E1099K (9B) viability, CellTiter-Glo, 72 h; series mostly up to 44.9 µM; activity change, negative = viability loss: at the top concentration
Compound,"activity change, negative = viability loss",outcome,Potency
C[C@@H]1C[C@@H](O)[C@@]23CO[C@]2(CO)C[C@@H](O)CC3[C@@]12CC(c1ccoc1)OC2=O (stereo partly drawn),-5.63% (inactive),–,–
O=C(O)CC1(O)C(=O)Nc2ccccc21 (stereo not drawn),1.87% [at 91.9 µM] (inactive),–,–
Cc1occc(=O)c1O[C@@H]1O[C@H](CO)[C@@H](O)[C@H](O)[C@H]1O,–,inactive,–
COc1cc(/C=C/c2ccccc2)c(C(=O)O)c(O)c1CC=C(C)C,-22.7% (inactive),–,–
CC1(C)CCC2(C(=O)O)C(O)CC3(C)C(=CCC4C5(C)CCC(OC6OC(CO)C(O)C(O)C6OC6OC(CO)C(O)C(O)C6OC6OCC(O)(CO)C6O)C(C)(C)C5CCC43C)C2C1 (stereo not drawn),3.44% [at 9.23 µM] (inactive),–,–
CC(C)(CC(=O)N1CCCC1)NCC(=O)N1C[C@@H](F)C[C@H]1C#N,-0.437% (inactive),–,–
Cc1c(O)cc2c(c1O)COC1(O)CCCOC21 (stereo not drawn),2.89% (inactive),–,–
COc1cc(Nc2ccc([N+](=O)[O-])cc2C(=O)O)cc2ccccc12,-19.7% (inactive),–,–
CC(=O)O[C@@H](C[C@@H]1C=C(C)C(=O)O1)[C@H](C)[C@H]1CCC2[C@@]3(C)CC[C@H](O[C@@H]4O[C@H](CO)[C@@H](O)[C@H](O)[C@H]4O[C@@H]4O[C@@H](C)[C@H](O)[C@@H](O)[C@H]4O)C(C)(C)C3CC[C@@]2(C)[C@@]12COC(=O)C2 (stereo partly drawn),-3.49% [at 9.23 µM] (inactive),–,–
C=C1CCC2C(C)(C)CC(O)CC2(C)C1CCC(C)CCOC(=O)CCC(=O)O (stereo not drawn),-22.4% [at 17.3 µM] (inactive),–,–
COC(=O)C1C(c2ccc(O)cc2)C(C(=O)O)C1c1ccc(O)cc1 (stereo not drawn),-11.8% (inactive),–,–
Cc1ccccc1NC(=O)Nc1ccc(CN2C(=O)N([C@@H](CC(C)C)C(=O)N[C@@H](CC(=O)O)c3ccccc3)C(=O)C2(C)C)cc1,4.17% (inactive),–,–
COc1cc(C2Oc3c(OC)cc(CCCO)cc3C2CO)ccc1O (stereo not drawn),-4.28% (inactive),–,–
COc1ccc(CCC(=O)c2c(O)cc(O[C@@H]3O[C@H](CO)[C@@H](O)[C@H](O)[C@H]3O[C@@H]3O[C@@H](C)[C@H](O)[C@@H](O)[C@H]3O)cc2O)cc1O,-0.0635% (inactive),–,–
O=C(/C=C/c1ccccc1)OC[C@H]1O[C@@H](OC(=O)c2cc(O)c(O)c(O)c2)[C@H](O)[C@@H](O)[C@@H]1O,-1.47% [at 17.3 µM] (inactive),–,–
COC(=O)C1C(O)CCC2CN3CCc4c([nH]c5ccccc45)C3CC21 (stereo not drawn),-6.46% (inactive),–,–
CC1CC2(O)OC(=O)C3=C2C(CCC3)[C@@]12C[C@@H](c1ccoc1)OC2=O (stereo partly drawn),-15.1% (inactive),–,–
COc1ccc(S(=O)(=O)Nc2nc(-c3cccc([N+](=O)[O-])c3)cs2)cc1OC,-8.05% (inactive),–,–
COc1cc2c(cc1O)C(c1ccc(O)cc1)C(C)C(C)C2 (stereo not drawn),–,–,25.8 µM (active)
COc1c(C)c(OCC(O)C(C)(C)O)cc2c1CNC2=O (stereo not drawn),-10.5% (inactive),–,–
C[C@H]1CC[C@@]2(OC1)O[C@H]1CC3C4CC[C@H]5C[C@@H](O)CC[C@]5(C)C4CC(=O)[C@]3(C)[C@H]1[C@@H]2C (stereo partly drawn),-4.4% [at 17.3 µM] (inactive),–,–
O=C(O)CCc1ccc(NCc2cccc3c2CCCN3CCOc2ccccc2)cc1F,-11.3% (inactive),–,–
CCc1nnc(NS(=O)(=O)c2ccc(NC(=S)NC(=O)/C=C/c3ccc(F)cc3)cc2)s1,–,inactive,–
N=C(N)c1ccc2nc(-c3cc(CC(=O)NC(CC(=O)O)C(=O)O)cc(-c4cc(S(N)(=O)=O)ccc4O)c3O)[nH]c2c1 (stereo not drawn),3.03% (inactive),–,–
